Of roughly 7,900 targets only a part is listed; those with a hit were picked by preference. About 0.6% of all pairs of compound and target were hits.
What was measured:
Experiment in all cases: log2 fold change, soluble protein after heating vs DMSO (PISA); higher = thermal stabilisation; K562 cells, 10 uM, 30 min; active = over 0.2 and 3.5 SD of the protein, either way, in both replicates (recomputed)
[1] = compound: CN1CCN(CCOc2cc(OC3CCOCC3)c3c(Nc4c(Cl)ccc5c4OCO5)ncnc3c2)CC1 [saracatinib]
Method in brief: (§1)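 K562 cells at 2×10^6 cells/mL were treated for 30 min with 10 μM compound, and aliquots were heated for 3 min over 48°C-58°C before pooling. Extraction used PBS with 0.5% NP-40 at 4°C, and soluble protein was the supernatant after 21,000xg for 90 min, measured by TMTpro 16plex LC-MS/MS with channel sums equalised. Thermal stability values, relative to control samples and from duplicates, are log2 fold changes.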

[2] = compound: CN1CCN(c2nc(C3=C(c4c[nH]c5ccccc45)C(=O)NC3=O)c3ccccc3n2)CC1 [sotrastaurin]
Method in brief: as §1

[3] = compound: CN1CC[C@H](c2c(O)cc(O)c3c(=O)cc(-c4ccccc4Cl)oc23)[C@H](O)C1 [alvocidib]
Method in brief: as §1

[4] = compound: CN1CCc2c(c3ccccc3n2Cc2ccc(C(=O)NO)cc2)C1 [Tubastatin A]
Method in brief: as §1

[5] = compound: CNC(=O)C1=CC=CC=C1NC2=NC(=NC=C2Cl)NC3=C(C=C(C=C3)N4CCOCC4)OC
Method in brief: as §1

[6] = compound: CNC(=O)c1ccc(Nc2ncc(C(F)(F)F)c(NCc3nccnc3N(C)S(C)(=O)=O)n2)cc1 [defactinib]
Method in brief: as §1

[7] = compound: CNCc1ccc(-c2[nH]c3cc(F)cc4c3c2CCNC4=O)cc1 [rucaparib]
Method in brief: as §1

[8] = compound: CNc1nc(-c2ccc3c(N)n[nH]c3c2)cc(N2C[C@@H](C(=O)NC3CCCCC3)CC[C@H]2C)n1
Method in brief: as §1

[9] = compound: COC(=O)N[C@@H](C)CNc1nccc(-c2cn(C(C)C)nc2-c2cc(Cl)cc(NS(C)(=O)=O)c2F)n1 [encorafenib]
Method in brief: as §1

[10] = compound: COC(=O)[C@H](CCSC)NC(=O)C1=C(C=C(C=C1)NC[C@H](CS)N)C2=CC=CC=C2
Method in brief: as §1

Measured: log2 fold change

SMAD2 (UniProt Q15796)
inactive: [1] 0.001 | [2] -0.235 | [3] -0.316 | [4] 0.016 | [5] 0.025 | [6] -0.142 | [7] 0.043 | [8] 0.039 | [9] -0.045 | [10] -0.052

SMARCB1 (UniProt Q12824)
inactive: [1] -0.09 | [2] -0.192 | [3] -0.106 | [4] 0.016 | [6] -0.158 | [8] -0.009 | [9] -0.247 | [10] 0.144
active: [7] 0.809

SLC38A2 (UniProt Q96QD8)
inactive: [1] -0.007 | [2] 0.027 | [3] 0 | [4] -0.043 | [5] 0.004 | [6] -0.034 | [7] -0.044 | [8] -0.188 | [9] 0.045 | [10] -0.024

STARD3 (UniProt Q14849)
inactive: [1] -0.043 | [2] -0.028 | [3] 0.035 | [4] 0.013 | [5] -0.02 | [6] -0.035 | [8] 0.028 | [10] -0.014

SSRP1 (UniProt Q08945)
inactive: [1] 0.01 | [2] -0.049 | [3] -0.157 | [4] 0.099 | [5] -0.052 | [7] -0.038 | [8] -0.045 | [9] 0.048 | [10] -0.05
active: [6] -0.23

TANGO6 (UniProt Q9C0B7)
inactive: [1] -0.09 | [2] -0.135 | [3] -0.084 | [4] 0.116 | [5] -0.077 | [7] 0.586 | [8] 0.037 | [9] 0.001

SMDT1 (UniProt Q9H4I9)
inactive: [1] 0.092 | [2] -0.077 | [3] -0.005 | [4] 0.035 | [6] 0.014 | [7] 0.057 | [8] -0.064 | [9] 0.011 | [10] 0.003

TM7SF3 (UniProt Q9NS93)
inactive: [1] 0.072 | [2] 0.035 | [3] 0.068 | [4] -0.082 | [5] 0.039 | [7] -0.077 | [8] -0.011 | [9] 0.089

TLK1 (UniProt Q9UKI8)
inactive: [1] 0.022 | [2] -0.011 | [3] -0.022 | [4] 0.036 | [5] -0.064 | [6] -0.013 | [7] -0.029 | [8] -0.002 | [9] 0.022 | [10] -0.033

TFB2M (UniProt Q9H5Q4)
inactive: [1] -0.029 | [2] -0.031 | [3] -0.082 | [4] -0.012 | [5] 0.02 | [6] -0.06 | [7] -0.013 | [8] -0.054 | [9] -0.002 | [10] -0.001

SYK (UniProt P43405)
inactive: [1] -0.151 | [3] -0.168 | [4] 0.355 | [5] -0.113 | [6] 0.249 | [7] 0.258 | [8] 0.03 | [9] 0.112 | [10] -0.012

SLC38A7 (UniProt Q9NVC3)
inactive: [2] 0.152 | [3] -0.137 | [4] -0.177 | [5] -0.052 | [6] -0.126 | [7] 0.004 | [9] 0.016 | [10] -0.261

TK1 (UniProt K7ERV3)
inactive: [1] 0.037 | [2] 0.011 | [3] -0.009 | [4] -0.013 | [6] 0 | [8] -0.058 | [10] -0.003

THAP9 (UniProt Q9H5L6)
inactive: [1] 0.039 | [3] -0.087 | [8] 0.186

SPAG9 isoform 4 (UniProt O60271)
UniProt O60271, sequence (O60271 whole entry, looked up): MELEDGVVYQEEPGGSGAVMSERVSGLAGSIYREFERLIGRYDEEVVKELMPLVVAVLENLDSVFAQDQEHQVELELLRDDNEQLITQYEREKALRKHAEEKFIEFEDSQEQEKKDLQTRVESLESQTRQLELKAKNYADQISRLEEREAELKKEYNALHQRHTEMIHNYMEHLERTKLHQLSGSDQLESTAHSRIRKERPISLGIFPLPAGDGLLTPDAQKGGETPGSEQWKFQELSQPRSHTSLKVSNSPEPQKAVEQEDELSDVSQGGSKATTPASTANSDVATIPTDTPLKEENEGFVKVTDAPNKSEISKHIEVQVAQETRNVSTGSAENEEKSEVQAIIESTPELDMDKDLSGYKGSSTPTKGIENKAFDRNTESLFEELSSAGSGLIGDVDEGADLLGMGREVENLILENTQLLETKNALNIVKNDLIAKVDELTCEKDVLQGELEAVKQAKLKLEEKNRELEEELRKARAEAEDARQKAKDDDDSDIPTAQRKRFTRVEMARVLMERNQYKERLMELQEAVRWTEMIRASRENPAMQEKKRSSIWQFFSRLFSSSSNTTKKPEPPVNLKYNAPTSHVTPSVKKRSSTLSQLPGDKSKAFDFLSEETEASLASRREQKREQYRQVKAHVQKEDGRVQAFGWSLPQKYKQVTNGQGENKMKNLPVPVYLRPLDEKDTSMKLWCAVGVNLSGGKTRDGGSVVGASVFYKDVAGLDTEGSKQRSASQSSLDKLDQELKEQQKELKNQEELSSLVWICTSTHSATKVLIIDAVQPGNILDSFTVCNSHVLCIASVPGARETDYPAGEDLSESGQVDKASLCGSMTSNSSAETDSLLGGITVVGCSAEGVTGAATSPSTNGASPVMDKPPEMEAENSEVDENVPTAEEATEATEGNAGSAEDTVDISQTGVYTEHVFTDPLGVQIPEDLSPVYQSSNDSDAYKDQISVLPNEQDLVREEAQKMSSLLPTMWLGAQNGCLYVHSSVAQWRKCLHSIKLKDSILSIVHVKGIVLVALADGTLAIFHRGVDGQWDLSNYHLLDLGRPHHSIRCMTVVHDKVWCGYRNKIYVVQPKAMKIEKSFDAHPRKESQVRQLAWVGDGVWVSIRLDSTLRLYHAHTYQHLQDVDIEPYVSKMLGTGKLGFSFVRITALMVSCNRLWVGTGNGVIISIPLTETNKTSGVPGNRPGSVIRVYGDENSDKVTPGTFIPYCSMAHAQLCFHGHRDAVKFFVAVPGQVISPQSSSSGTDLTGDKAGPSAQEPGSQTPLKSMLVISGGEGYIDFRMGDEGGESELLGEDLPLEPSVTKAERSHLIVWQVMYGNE
inactive: [2] -0.171 | [3] 0.037 | [4] -0.103 | [5] 0.081 | [6] 0.018 | [7] 0.113 | [9] 0.022 | [10] 0.088

SNRK (UniProt Q9NRH2)
inactive: [1] -0.092 | [2] 0.003 | [7] -0.099 | [8] 0.011 | [9] 0.002

TCOF1 isoform 6 (UniProt Q13428)
inactive: [2] -0.094 | [3] 0.104 | [4] -0.103 | [5] -0.149 | [6] 0.027 | [7] -0.022 | [9] 0.162 | [10] -0.053

SSBP4 (UniProt Q9BWG4)
UniProt Q9BWG4, sequence (Q9BWG4 whole entry, looked up): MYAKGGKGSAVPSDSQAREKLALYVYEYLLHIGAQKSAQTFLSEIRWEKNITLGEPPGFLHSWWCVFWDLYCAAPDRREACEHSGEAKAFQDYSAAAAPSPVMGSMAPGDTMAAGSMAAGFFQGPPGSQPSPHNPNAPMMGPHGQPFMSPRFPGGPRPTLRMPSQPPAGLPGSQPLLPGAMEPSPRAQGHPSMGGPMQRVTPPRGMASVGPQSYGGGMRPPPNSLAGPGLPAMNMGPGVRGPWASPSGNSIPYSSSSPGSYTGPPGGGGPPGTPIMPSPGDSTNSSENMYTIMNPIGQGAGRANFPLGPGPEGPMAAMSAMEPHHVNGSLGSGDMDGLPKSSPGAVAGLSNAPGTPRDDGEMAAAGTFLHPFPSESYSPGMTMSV
inactive: [2] 0 | [4] 0.038 | [5] -0.184 | [7] 0.022 | [8] 0.031 | [9] -0.18
active: [1] 0.409

SMARCA4 (UniProt P51532)
UniProt P51532, sequence (P51532 whole entry, looked up): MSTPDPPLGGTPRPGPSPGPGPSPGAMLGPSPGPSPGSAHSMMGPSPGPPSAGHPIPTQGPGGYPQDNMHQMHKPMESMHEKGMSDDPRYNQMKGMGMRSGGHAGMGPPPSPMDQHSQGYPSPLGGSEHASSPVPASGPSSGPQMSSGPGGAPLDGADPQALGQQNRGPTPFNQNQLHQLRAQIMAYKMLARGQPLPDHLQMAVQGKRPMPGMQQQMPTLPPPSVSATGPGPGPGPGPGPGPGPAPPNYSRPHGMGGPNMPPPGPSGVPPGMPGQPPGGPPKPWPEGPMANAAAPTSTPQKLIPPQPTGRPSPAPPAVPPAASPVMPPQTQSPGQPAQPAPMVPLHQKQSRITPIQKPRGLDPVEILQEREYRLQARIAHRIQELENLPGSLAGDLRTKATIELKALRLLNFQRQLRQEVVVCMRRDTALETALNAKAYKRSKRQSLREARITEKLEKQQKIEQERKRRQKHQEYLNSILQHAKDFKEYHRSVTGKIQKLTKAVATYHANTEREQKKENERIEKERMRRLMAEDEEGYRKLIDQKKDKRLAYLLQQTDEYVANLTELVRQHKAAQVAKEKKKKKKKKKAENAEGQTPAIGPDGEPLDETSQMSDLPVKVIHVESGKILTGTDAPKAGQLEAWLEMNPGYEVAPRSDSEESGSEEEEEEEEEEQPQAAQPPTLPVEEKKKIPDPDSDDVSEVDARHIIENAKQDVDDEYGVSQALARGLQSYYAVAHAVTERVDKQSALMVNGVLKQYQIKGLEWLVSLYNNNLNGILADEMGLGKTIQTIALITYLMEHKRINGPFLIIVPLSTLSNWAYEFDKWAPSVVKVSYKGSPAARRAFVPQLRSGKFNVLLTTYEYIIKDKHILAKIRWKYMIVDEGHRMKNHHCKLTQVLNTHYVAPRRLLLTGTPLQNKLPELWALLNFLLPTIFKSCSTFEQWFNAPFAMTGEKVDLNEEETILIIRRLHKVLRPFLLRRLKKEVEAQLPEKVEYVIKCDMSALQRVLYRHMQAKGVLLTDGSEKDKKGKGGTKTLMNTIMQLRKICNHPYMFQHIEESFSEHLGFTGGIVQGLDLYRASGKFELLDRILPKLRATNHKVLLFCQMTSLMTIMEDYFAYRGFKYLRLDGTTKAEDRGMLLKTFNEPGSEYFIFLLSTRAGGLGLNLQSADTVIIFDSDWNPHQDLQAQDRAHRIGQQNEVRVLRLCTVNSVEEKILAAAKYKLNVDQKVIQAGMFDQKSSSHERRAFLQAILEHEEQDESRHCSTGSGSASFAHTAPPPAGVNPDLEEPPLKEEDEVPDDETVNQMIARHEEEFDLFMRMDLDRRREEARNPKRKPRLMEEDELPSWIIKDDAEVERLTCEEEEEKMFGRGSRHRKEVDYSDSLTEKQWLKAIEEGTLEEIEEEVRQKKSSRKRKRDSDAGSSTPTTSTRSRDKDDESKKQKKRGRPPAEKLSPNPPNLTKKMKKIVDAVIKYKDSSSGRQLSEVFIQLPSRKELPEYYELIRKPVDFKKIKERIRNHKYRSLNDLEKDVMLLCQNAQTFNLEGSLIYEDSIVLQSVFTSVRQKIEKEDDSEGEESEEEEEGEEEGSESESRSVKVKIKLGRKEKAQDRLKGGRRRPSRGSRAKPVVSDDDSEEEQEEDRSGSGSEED
inactive: [1] -0.303 | [2] -0.086 | [3] -0.068 | [5] -0.17 | [6] 0.134 | [7] 0.099 | [8] -0.091 | [9] 0.049 | [10] 0.022

TAOK2 (UniProt Q9UL54)
inactive: [4] -0.003 | [5] 0.244 | [7] -0.012 | [9] -0.028

SREBF1 isoform 4 (UniProt P36956)
inactive: [1] 0.077 | [5] 0.033 | [7] -0.164 | [8] 0.045 | [9] 0.044

TEX30 (UniProt Q5JUR7)
inactive: [1] -0.065 | [3] -0.177 | [4] 0.022 | [5] 0.015 | [6] -0.096 | [8] -0.026 | [10] 0.017

SLC39A1 (UniProt Q9NY26)
inactive: [3] 0.072 | [5] -0.129

SRSF9 (UniProt Q13242)
UniProt Q13242, sequence (Q13242 whole entry, looked up): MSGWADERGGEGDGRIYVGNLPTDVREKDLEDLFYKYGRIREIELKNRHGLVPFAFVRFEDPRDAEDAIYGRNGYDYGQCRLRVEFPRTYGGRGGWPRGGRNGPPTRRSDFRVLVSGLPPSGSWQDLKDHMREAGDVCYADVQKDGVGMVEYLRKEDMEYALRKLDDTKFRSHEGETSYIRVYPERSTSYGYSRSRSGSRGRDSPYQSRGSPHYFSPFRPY
inactive: [1] 0.022 | [2] -0.015 | [3] 0.27 | [5] -0.145 | [6] 0.276 | [7] 0.376 | [8] 0.097 | [9] 0.149 | [10] -0.024

TDP1 (UniProt Q9NUW8)
inactive: [3] -0.028 | [5] -0.041

TC2N (UniProt Q8N9U0)
inactive: [1] -0.215 | [4] 0.308 | [6] -0.341 | [8] -0.064 | [10] -0.096

SRC isoform 2 (UniProt P12931)
UniProt P12931, sequence (P12931 whole entry, looked up): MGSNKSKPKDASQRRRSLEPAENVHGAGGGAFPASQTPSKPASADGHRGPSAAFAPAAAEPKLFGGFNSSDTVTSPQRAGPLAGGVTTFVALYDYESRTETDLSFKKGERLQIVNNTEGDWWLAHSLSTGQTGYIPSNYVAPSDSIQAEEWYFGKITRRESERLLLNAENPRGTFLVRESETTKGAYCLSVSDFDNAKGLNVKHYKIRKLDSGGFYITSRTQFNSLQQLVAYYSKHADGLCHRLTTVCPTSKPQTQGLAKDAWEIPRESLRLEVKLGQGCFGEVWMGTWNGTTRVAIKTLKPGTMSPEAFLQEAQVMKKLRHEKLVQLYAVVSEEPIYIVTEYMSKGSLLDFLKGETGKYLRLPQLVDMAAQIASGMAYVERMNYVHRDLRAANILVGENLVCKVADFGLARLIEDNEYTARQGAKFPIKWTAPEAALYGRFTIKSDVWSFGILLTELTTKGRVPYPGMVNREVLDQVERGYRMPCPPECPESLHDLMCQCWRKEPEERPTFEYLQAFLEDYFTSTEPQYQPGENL
inactive: [2] -0.167 | [3] -0.061 | [4] -0.108 | [5] -0.069 | [6] -0.077 | [7] -0.343 | [8] 0.007 | [9] 0.082 | [10] 0.188

SOX5 (UniProt P35711)
inactive: [2] -0.014 | [3] -0.163 | [4] 0.263 | [5] -0.053 | [6] -0.224 | [10] 0.064

SSBP4 (UniProt U3KPY3)
inactive: [6] -0.189 | [10] -0.121

TM7SF2 (UniProt O76062)
inactive: [1] 0.069 | [2] -0.142 | [3] -0.048 | [5] -0.043 | [6] -0.006 | [8] 0.018 | [10] -0.096

SPIRE1 (UniProt Q08AE8)
inactive: [3] 0.153 | [4] 0.141 | [5] -0.166 | [6] 0.047 | [7] 0.035 | [9] -0.105 | [10] -0.074

SMPD4 isoform 2 (UniProt Q9NXE4)
inactive: [1] 0.028 | [3] -0.07 | [4] -0.054 | [6] 0.094 | [8] 0.02 | [10] -0.19

SRXN1 (UniProt Q9BYN0)
UniProt Q9BYN0, sequence (Q9BYN0 whole entry, looked up): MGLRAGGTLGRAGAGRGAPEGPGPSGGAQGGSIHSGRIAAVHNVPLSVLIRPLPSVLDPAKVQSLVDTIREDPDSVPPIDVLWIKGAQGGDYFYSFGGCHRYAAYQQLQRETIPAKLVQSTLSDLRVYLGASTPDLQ
inactive: [2] 0.019 | [3] 0.015 | [4] 0.209 | [6] -0.283 | [7] 0.111 | [9] -0.008 | [10] 0.022

TBK1 (UniProt Q9UHD2)
inactive: [1] -0.026 | [2] -0.063 | [4] -0.014 | [6] 0.079 | [7] 0.106 | [8] -0.013 | [9] 0.049 | [10] 0.001
active: [5] 0.536

SUPT5H isoform 2 (UniProt O00267)
inactive: [6] -0.005 | [10] -0.058

SNX2 isoform 2 (UniProt O60749)
inactive: [1] -0.002 | [2] 0.003 | [3] -0.078 | [6] -0.155 | [7] 0.024 | [8] 0.176 | [9] -0.141 | [10] 0.097

STK17B (UniProt O94768)
active: [5] -1.03

SSB (UniProt E7ERC4)
inactive: [1] -0.05 | [6] -0.205 | [8] 0.018 | [10] -0.092

SPIN4 (UniProt Q56A73)
inactive: [5] -0.199

TBC1D2 (UniProt Q9BYX2)
inactive: [7] 0.264 | [9] 0.122

SLC9A6 isoform 3 (UniProt Q92581)
inactive: [1] 0.128 | [3] -0.044 | [4] 0.04 | [5] 0.104 | [7] 0.165 | [8] -0.107 | [9] -0.162

TBC1D20 isoform 3 (UniProt Q96BZ9)
inactive: [2] 0.053 | [3] -0.428 | [5] 0.004 | [6] -0.044 | [7] 0.05 | [9] 0.074 | [10] -0.068

SLC8B1 (UniProt Q6J4K2)
inactive: [1] 0.036 | [3] 0.012 | [5] -0.019 | [6] 0.029 | [8] -0.176 | [10] -0.028

SP2 (UniProt Q02086)
inactive: [1] 0.09 | [2] 0.091 | [7] 0.324 | [8] -0.132 | [9] -0.025

SLC35B4 (UniProt Q969S0)
inactive: [2] 0.012 | [4] 0.014 | [5] 0.046 | [6] 0.086 | [7] 0.036 | [9] -0.015 | [10] -0.146

TCOF1 isoform 3 (UniProt Q13428)
inactive: [2] 0.326 | [4] 0.054 | [5] -0.007 | [7] -0.065 | [9] -0.084

SLC46A1 (UniProt Q96NT5)
UniProt Q96NT5, sequence (Q96NT5 whole entry, looked up): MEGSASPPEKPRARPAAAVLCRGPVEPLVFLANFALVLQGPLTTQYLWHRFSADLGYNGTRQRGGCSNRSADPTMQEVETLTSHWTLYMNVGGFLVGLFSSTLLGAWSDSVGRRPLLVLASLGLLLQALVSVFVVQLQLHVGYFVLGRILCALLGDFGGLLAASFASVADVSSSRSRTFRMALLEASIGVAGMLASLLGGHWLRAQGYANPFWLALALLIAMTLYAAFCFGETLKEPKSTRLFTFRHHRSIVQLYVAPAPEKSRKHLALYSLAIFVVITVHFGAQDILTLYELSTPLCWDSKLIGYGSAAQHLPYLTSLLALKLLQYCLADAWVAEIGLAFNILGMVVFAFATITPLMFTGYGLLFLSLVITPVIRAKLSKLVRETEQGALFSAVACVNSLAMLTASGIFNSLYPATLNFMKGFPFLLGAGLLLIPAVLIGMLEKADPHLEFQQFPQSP
inactive: [3] 0.193 | [4] 0.067 | [5] 0.085 | [6] 0.034 | [7] -0.081 | [9] -0.051 | [10] -0.011

TBP (UniProt P20226)
UniProt P20226, sequence (P20226 whole entry, looked up): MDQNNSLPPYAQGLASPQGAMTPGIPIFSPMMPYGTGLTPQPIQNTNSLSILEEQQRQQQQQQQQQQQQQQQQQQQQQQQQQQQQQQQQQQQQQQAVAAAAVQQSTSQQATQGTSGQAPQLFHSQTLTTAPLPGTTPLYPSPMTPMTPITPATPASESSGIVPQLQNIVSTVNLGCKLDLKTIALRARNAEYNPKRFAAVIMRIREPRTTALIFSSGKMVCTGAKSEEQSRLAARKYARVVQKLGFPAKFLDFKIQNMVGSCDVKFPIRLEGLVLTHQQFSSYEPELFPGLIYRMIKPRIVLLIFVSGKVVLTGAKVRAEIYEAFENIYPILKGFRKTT
inactive: [1] 0.316 | [3] 0.119 | [4] -0.014 | [6] -0.003 | [7] 0.088 | [8] -0.158 | [9] 0.019 | [10] -0.071

Source: the supplement of paper PMC10849652
